A number with no mark means an inactive call. Calls of active or inactive are those of the source. Cut-off read from the data, not from the text of the source: active = fold change mostly below about -2 (no sharp cut-off); inactive = mostly above about -1.8.

This assay in a line: modulation of TERT promoter-driven luciferase – cell-based, luciferase reporter, human, primary screen (AID 1259240). Conditions: A2780 TERT promoter luciferase reporter, 16 h; at 20 µM, fold versus average of vehicle-only wells. On the technique in general: A reporter such as luciferase makes a cellular process visible.
Consider `O=C(CSc1c2c(nc3cc(Cl)ccc13)CCCC2)Nc1nccs1`, for which the fold change is -3.17 (active). For `CCCCN1C(=O)/C(=C2\SC(N3CCCCC3)=NC2=O)c2ccccc21`, the fold change is -8.65 (active). In the case of `CCC(C)(C)C(=O)Nc1nc2c(s1)C(=O)CC(C)(C)C2`, the fold change was 1.17. With `COc1ccccc1/C=c1\sc2nc(-c3cc(OC)c(OC)c(OC)c3)nn2c1=O`, the fold change is -1.32.

In the case of `Fc1ccc(Br)cc1C1C=C(c2cccnc2)Nc2ncnn21` (centres undefined), the result was inactive. Take `NC(=O)C1CCN(c2nc3ccccn3c(=O)c2/C=C2/SC(=S)N(CC(=O)O)C2=O)CC1`: the fold change is -1.43.

In the case of `Cc1nn(CC(=O)Nc2sc3c(c2C#N)CCCCC3)c(C)c1[N+](=O)[O-]`, the fold change is -1.25. Regarding `O=C(NCc1ccncc1)c1cc(-c2ccc3c(c2)OCO3)nc2ccccc12`, the fold change was -1.04. On the same count and under the same terms, the result for `CCS(=O)(=O)Nc1cccc(C2=NN(S(C)(=O)=O)C(c3cccs3)C2)c1` (centres undefined) reads -1.32. With `CCOC(=O)C(Sc1nnc(-c2c[nH]c3ccccc23)n1C)C(=O)OCC`, the result was inactive. As for `COc1ccc(-c2c(C)oc3c(CN4CCN(C)CC4)c(O)ccc3c2=O)cc1`, the fold change was 1.02.

On to `Cn1c(SCC(=O)N2CCOCC2)nnc1-c1c[nH]c2ccccc12`, for which the compound was called inactive. Regarding `CCN1CCN(CCNc2cc(C)nc3c(-c4ccc(OC)c(OC)c4)c(C)nn23)CC1`, the fold change was -1.31.

As to `CN(CC(=O)Nc1ccc(Br)cc1)S(=O)(=O)c1ccc2c(c1)CCC(=O)N2`, the fold change was -1.38. With `CC1CC(C)CN(C(=O)C2CCC(CNS(=O)(=O)c3cccc4nsnc34)CC2)C1` (centres undefined), the fold change is -1.1.

Take `Cn1nc(-c2ccc(C(=O)N3CCCC3)cc2)c2ccccc2c1=O`: the fold change was 1.06. In the case of `CCOC(=O)N1CCC(Nc2c(N3CCN(c4ccccc4F)CC3)c(=O)c2=O)CC1`, the fold change is -1.13. Consider `O=C(COc1ccc(Cl)cc1)Nc1ccc2nc3n(c(=O)c2c1)CCCCC3`, for which the fold change is -1.27. Consider `CCSc1nc2ccccc2n1S(=O)(=O)c1ccccc1`, for which the fold change is -2.48 (active). Consider `Cc1ccc2nc(NCc3ccc4c(c3)OCO4)c3nncn3c2c1`, for which the fold change is 1.52. For the compound `O=C(CC1C(=O)N(c2cccc(Cl)c2)C(=O)N1Cc1cccs1)Nc1ccccc1` (centres undefined), the fold change is 1.26. With `O=C1c2ccccc2-c2onc3c(N4CCCC4)cc(NCCN4CCCC4)c1c23`, the fold change was -1.05. For `Cc1cccc(-c2nc3s/c(=C\c4ccc(F)cc4)c(=O)n3n2)c1`, the fold change was -1.54. In the case of `CC1CCN(c2nnc(NC(=O)Nc3ccc(F)cc3)s2)CC1`, the fold change is -1.1. As to `CSc1ccc(-c2nc3sccn3c2Nc2ccccc2)cc1`, the fold change is -1.05. For `COc1ccccc1-c1nc(-c2ccccn2)no1`, the fold change was -2.84 (active). Turning to `CC1CCCCC1NC(=O)c1cc2c(s1)-c1ccccc1OC2` (centres undefined), the fold change was -2.96 (active).

With `COc1ccc(-c2cc(C(F)(F)F)nc(SCCC(=O)N3CCN4CCCC4C3)n2)cc1` (centres undefined), the fold change was -1.73. Regarding `Cc1ccc(-c2csc3ncnc(NCCC(=O)O)c23)cc1`, the fold change was 1.18.

In the case of `CCOc1cc2c(cc1OCC)C(c1cc(OC)c(OC)c(OC)c1)CC(=O)N2` (centres undefined), the fold change was -1.02. With `c1cc2nncn2nc1N1CCN(C2CCCCC2)CC1`, the fold change is -1.21.

With `Cc1ccc(OCc2nc(-c3ccc(-n4cccc4)cc3)no2)cc1C`, the fold change is -2.34 (active). `Cc1nn2c(=O)/c(=C/c3ccc(Cl)c(Cl)c3)sc2nc1=O`: the fold change was 1.84.

Consider `CCOC(=O)C1CCN(c2c(NCCCN3CCCCCC3)c(=O)c2=O)CC1`, for which the fold change is -1.3. As for `CCOC(=O)C1=C(CS(=O)(=O)c2ccccc2)NC(=O)NC1c1ccccc1` (centres undefined), the fold change was 1.91.

As to `Cc1ccc(-c2n[nH]c3c2C(c2ccccn2)N(c2ccc(C(=O)O)cc2)C3=O)cc1` (centres undefined), the fold change was -1.91. `CCc1ccc2nc(NC3=NCN(CCN4CCOCC4)CN3)nc(C)c2c1`: the fold change was -1.26. With `COC(=O)c1ccc(-c2ccc(/C=C3/NC(=O)N(c4ccccc4)C3=O)o2)cc1`, the fold change was -2.59 (active). With `CS(=O)(=O)Nc1ccc(C2=NN(C(=O)c3ccco3)C(c3ccco3)C2)cc1` (centres undefined), the fold change is 1.01.

These data come from PubChem BioAssay AID1259240 (Keith Lab, Institute of Cancer Science, University of …, 2017).
